# Test results: the supplement of paper PMC6555819
# Assays:
# Experiment in all cases: PBM binding z-score (relative to random genomic background probes); higher = stronger binding; sequences stand for … in GC…GCGATTGACAGCGTAGAATGAAGG
# [1] = test system: FXR:RXRa (NR concentration 270 nM, RXRa partner concentration 90 nM)
# Summary of the method: (§1)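 Binding buffer was PBS pH 7.4 with 2% milk, 0.02% Triton X-100, 1 mM DTT, 0.2 mg/mL BSA and 0.4 mg/ml salmon testes DNA. In it, ligand-free nuclear receptor dimers were incubated 1 h on custom Agilent 4×180K protein-binding microarrays carrying double-stranded probes. Antibodies against each partner (one per run) detected binding, and z-scores were calculated against random background probes after regression normalization of scanned fluorescence.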
# [2] = test system: LXRa:RXRa (NR concentration 270 nM, RXRa partner concentration 90 nM)
# Summary of the method: as §1
# [3] = test system: LXRa homodimer (NR concentration 270 nM)
# Summary of the method: as §1
# [4] = test system: LXRb:RXRa (NR concentration 270 nM, RXRa partner concentration 90 nM)
# Summary of the method: as §1
# [5] = test system: LXRb homodimer (NR concentration 270 nM)
# Summary of the method: as §1
# [6] = test system: PPARa:RXRa (NR concentration 270 nM, RXRa partner concentration 90 nM)
# Summary of the method: as §1
# [7] = test system: PPARg:RXRa (NR concentration 180 nM, RXRa partner concentration 90 nM)
# Summary of the method: as §1
# [8] = test system: PPARg:RXRa 270nM:90nM, anti-RXR (NR concentration 270 nM, RXRa partner concentration 90 nM)
# Summary of the method: as §1
# [9] = test system: PPARg:RXRa 30nM:10nM, anti-RXR (NR concentration 30 nM, RXRa partner concentration 10 nM)
# Summary of the method: as §1
# [10] = test system: PPARg:RXRa 90nM:30nM, anti-RXR (NR concentration 90 nM, RXRa partner concentration 30 nM)
# Summary of the method: as §1
Sequence,PBM binding z-score [1],PBM binding z-score [2],PBM binding z-score [3],PBM binding z-score [4],PBM binding z-score [5],PBM binding z-score [6],PBM binding z-score [7],PBM binding z-score [8],PBM binding z-score [9],PBM binding z-score [10]
CGTCCAAGGTCATAGGAGGTCTGTGAAGACAGAT,7.54,5.3,0.925,4.01,0.481,5.64,4.98,5.2,1.89,3.88
ACAGACAGGTGATGAAGGTAACTCAAGCTATCAT,-0.102,-0.296,-0.525,-0.0355,-0.354,0.0252,0.537,-0.224,0.113,-0.261
GGAACGCGGGCAAGTTGATAGCAGAGTTTGATGG,-0.639,-0.548,-0.597,-1.24,-0.732,-0.903,0.256,-0.889,-0.573,-0.957
TCATATAGGTAAACACGTGAAAGTCCGTAAGTTA,0.505,0.566,0.235,0.56,0.236,1.33,1.16,2.12,3.63,2.89
ATCTCTAGGTAACCAAGTTTAGTGAATGCCGAAC,0.39,0.24,0.318,0.275,0.481,0.803,0.412,0.529,0.254,0.616
ATCTCTAGGTAACCAAATTCAGTGAATGCCGAAC,0.306,0.196,0.385,0.283,0.743,0.476,0.6,0.634,0.182,0.59
ATCGAAAGGTCGTGCGGTGAGTATACAGAAAGGC,5.34,4.25,0.222,3.12,1.5,4.84,3.25,3.58,1.04,2.23
TCATATAGGTAAATGCTGGGTGAAAGTCCGATCT,1.03,1.11,0.288,0.818,0.924,1.38,0.836,2.2,3.63,3.26
CGTCCAAGGTCAAAGGTCAGTGAAGAGATGACGG,8.56,7.07,3.31,6.61,1.67,7.33,10.8,8.93,8.26,9.54
ATATGTAGGTTAAGGGTCATTCACGTTGGTTCGC,5.72,4.91,2.96,4.5,1.26,6.49,11.8,9.66,9.95,11.2
TCTTGTAGATCAATAGGGGTTAAGAAAGTGCGCT,1.29,4.13,0.187,2.93,0.868,2.7,0.337,2.1,2.94,2.42
ATCTCTAGGCAAAGATAGTTCAGTGAATGCAAAT,-0.415,0.271,0.124,-0.207,0.263,-0.233,0.154,-0.151,-0.0446,-0.153
TCATATAGGTAAAGGTGAATGTCGAACGATATGA,0.972,1.33,-0.151,1.19,-0.0794,2.99,4.24,4.23,4.36,4.59
AGTCAAAGTTCATCTAGGTAACGTCAGATATGCT,6.97,6.1,5.62,4,1.91,4.87,6.42,6.54,3.63,5.58
CCTACTGGACCACGAAAGGTCATTGATTCAGTGA,3.93,5,5.74,4.47,1.54,4.5,2.84,3.67,1.47,2.9
TCATATAGGTAAATGCTAGGGGAAAGTCCGATCT,0.958,0.949,0.455,0.865,0.134,1.21,0.788,2.13,3.88,3.25

Sequence,PBM binding z-score [1],PBM binding z-score [2],PBM binding z-score [3],PBM binding z-score [4],PBM binding z-score [5],PBM binding z-score [6],PBM binding z-score [7],PBM binding z-score [8],PBM binding z-score [9],PBM binding z-score [10]
CCGCCTGGGGCAGAAAGGTTACCATACCATCCGG,0.138,0.416,-0.112,0.678,-1.32,1.59,0.804,1.25,-0.385,0.357
ATGGAAAGGTCGACGAGGTGAGTATACACCGTTT,4.39,3.03,-0.133,2.47,0.238,4.12,2.69,2.93,1.17,1.95
ACTAGTTGGTCAGCAGAGGTCACACACAATTCGG,4.13,4.71,4.06,4.34,1.39,4.7,3.33,3.79,1.16,3.11
AGAATGAGGTTACCAAAGATCCGGGAAACGCTTG,1.58,2.04,-0.0971,1.33,-0.177,3.23,2.5,2.84,0.971,2.13
TCGAGTAGGTTAGTCGGGGCATTCCGCCAACATA,0.02,0.121,-0.495,0.444,-0.721,0.661,-0.328,0.877,1.07,0.912
CGTCAAAGTTCAACTAAGGTAACGTAAAGCACGC,7.09,6.32,4.44,4.24,1.99,5.14,5.22,5.44,2.32,4.08
ATCGAAAGGTCGAGGTGAGTATCGAGAAAGGGAA,4.43,3.37,-0.107,2.73,0.435,4.56,3.35,3.74,1.49,2.48
CCCACTGGGGCAGAAAGGTTACCATACCATCCGG,0.135,0.483,-0.148,0.675,-0.892,2.12,2.04,2.59,0.549,2.22
TCTCTTAGTTGAAGGGCAACCGACGAGTCCGTTT,0.776,1.01,0.193,0.945,0.697,1.06,-0.252,2.02,3.7,3.13
TCATATAGGTTAATGCTAGGTGAAAGTCCGATCT,1.19,2.25,0.441,1.28,0.557,2.55,2.14,3.06,3.79,3.26
GCATATAGGTAATCCAAGGTGAAAGTCCGATTGT,2.37,2.66,0.0628,0.738,-0.267,1.76,1.15,1.24,0.358,0.949
CGTCCAAGGTCAAAGCTCAGTGAAGAGATGACGG,7.32,5.36,0.938,3.83,0.937,5.37,4.98,5.4,2.13,4.12
CCTACTGGGCCAAAAAGGTCAGTGATGCCGATAA,1.31,1.9,0.693,2.27,-0.789,3.36,2.04,2.9,0.549,1.83
TCAGACGGGTGAAGGTAACTCAGGTACGCAGTCG,0.211,1.12,-0.137,0.138,-0.885,1.02,0.625,1.66,2.83,2.17
ATCTCTAGGTATGACTCAGTTCAGTGAAGAACGC,0.312,0.266,0.305,0.205,0.789,0.0186,0.264,0.0643,-0.0117,0.0715
AGAACGAGGGCAATGATTTGATAGCACGGGTGGC,0.321,0.43,-0.337,0.168,-0.65,1.41,1.57,0.787,0.29,0.557
